BoNT A protease: BoNT A light chain protease inhibition | multiplex microsphere protease substrate cleavage, flow cytometry | inhibition, % at 10 µM | actives 0.17% (n = 360,000); note: plate controls were buffer without enzyme for full effect and enzyme alone for no effect
3CLpro inhibitor: SARS-CoV 3CLpro protease inhibition. P0C6X7. recombinant SARS-CoV 3CLpro, quenched FRET peptide cleavage. inhibition, % at 6 µM. actives 0.14% (n = 290,000); in the data active = inhibition above about 12%
Autofluor counter: counter-screen for toxin protease inhibitors: compound fluorescence | compound autofluorescence counterscreen, microsphere flow cytometry; active compounds read high | fluorescence intensity (test concentration not listed) | actives 3.1% (n = 360,000); in the data active = fluorescence intensity above about 16000; inconclusive = no clear call, values can overlap the other calls
Anthrax LF prot: blocks Bacillus anthracis lethal factor protease; P15917; multiplex microsphere protease cleavage assay, LF; inhibition, % at 10 µM; actives 0.12% (n = 360,000); AID 588501; note: plate controls were buffer without enzyme for full effect and enzyme alone for no effect
BoNT F protease: BoNT F light chain protease inhibition; Multiplex microsphere protease cleavage assay, flow cytometry; inhibition, % at 10 µM; AID 588497; actives 0.22% (n = 360,000); in the data active = inhibition above about 35%, passing the limit was not always enough; inconclusive = no clear call, values can overlap the other calls; note: plate controls were buffer without enzyme for full effect and enzyme alone for no effect
Numbers without * were called inactive; u = inconclusive; x = no result given. Compounds with a hit are over-represented: about 3.5% of the library has one in this group of screens. Cut-off read from the data, not from the text of the source, unless noted: active = inhibition above about 30%; inconclusive = no clear call, values can overlap the other calls; inactive = below that.

SMILES	BoNT A protease	3CLpro inhibitor	Autofluor counter	Anthrax LF prot	BoNT F protease
O=C(Nc1cccc(Cn2cccn2)c1)c1cc2c(s1)CCCC2	-3	3	16682*	-8	-3
CC(C)(C)NC(=O)c1ccccc1NC(=O)C1CC(=O)N(C2CCCCC2)C1 (centres undefined)	0	-3	3483	10	10
Cc1ccc(N=Cc2ccc[nH]2)c(O)c1	u	-7	21732*	-9	-4
CCN(C(=O)c1ccnc(C(C)(C)C)c1)c1ccccc1	6	6	21211*	-3	6
O=C(/C=C/c1c(F)cccc1Cl)Nc1ccncc1	0	2	2564	2	-4
O=C(c1cc(-c2ccc3c(c2)OCO3)on1)N1CCOCC1	u	2	23477*	-1	-2
COc1cc2[nH]c3c(=O)n4c(nc3c2cc1OC)SCCC4	2	2	3905	-10	6
CC(Sc1ccc(Cl)cc1)C(=O)Nc1ccccc1C(=O)N1CCOCC1 (centres undefined)	0	0	3531	3	0
CC1CCc2sc(C(=O)N/N=C/c3ccc(O)cc3)cc2C1 (centres undefined)	1	-1	5587	-14	2
CCOC(=O)N1CCC(NC(=O)C2CCN(c3ccc(N4CCOCC4)nn3)CC2)CC1	-1	-1	23805*	-2	0
Cc1ccc(NC(=O)C[n+]2ccccc2)cc1[N+](=O)[O-]	1	4	4400	1	-3
COc1ccc(S(=O)(=O)Cc2ccccc2)cc1N	-2	1	23710*	0	-5
COc1ccc(C2(C(=O)Nc3nncs3)CCCC2)cc1	1	0	22722*	-2	1
COc1ccc(NC(=O)C2C3C=CC(C3)C2C(=O)NCc2ccco2)cc1 (centres undefined)	-1	0	16864*	0	-1
CC(=O)c1sc(NCCOc2ccc(C)cc2)nc1C	0	0	2134	-2	3
Cc1ccc(NC(=O)N(C2CCCCC2)C(C)c2cccnc2)cc1C (centres undefined)	0	-2	5584	-6	1
COc1cc(C2=NOC(C(=O)N3CCOCC3)C2)cc(OC)c1OC (centres undefined)	u	-4	24903*	-2	-6
CC(C)c1cc(C(=O)Nc2cccc(Cl)c2)no1	14	6	18450*	-12	14
COc1cccc(CNC(=O)C2CCN(C(=O)N(C)C)CC2)c1	0	1	7067	-1	-2
CCCn1c(SCC(=O)NC2CCCCC2)nnc1-c1cccnc1	0	1	5084	0	-4
COc1ccc(C(=O)Nc2ccccc2C(=O)Nc2ccccc2)cc1	0	x	3569	-2	-6
CC(C)NC(=O)c1nc2ccccc2s1	5	1	19111*	-7	4
O=C(CN1C(=O)C(=O)c2ccccc21)NC1CCCCC1	u	-4	21596*	0	4
COc1ccccc1NC(=O)C(C)N(C)Cc1ccc(Cl)s1 (centres undefined)	4	-3	5346	0	8
COc1ccc(CCN(Cc2cc3cccc(C)c3[nH]c2=O)C(=O)NC2CCCCC2)cc1OC	0	1	23128*	1	-1
SMILES	BoNT A protease	3CLpro inhibitor	Autofluor counter	Anthrax LF prot	BoNT F protease
O=C(CNS(=O)(=O)c1cccs1)NCc1ccc(F)cc1	-1	1	2054	-1	1
Cc1cc(C)nc(SCC(=O)Nc2ccc(S(=O)(=O)N3CCCCC3)cc2)n1	1	-4	16364*	-1	1
O=C(NCc1ccc2c(c1)OCO2)C1COc2ccccc2O1 (centres undefined)	0	3	2698	-2	u
O=C1/C(=C\c2ccccn2)SC(=S)N1c1ccc(S(=O)(=O)Nc2nccs2)cc1	-3	3	3634	30*	u
Cc1ccccc1C(NC(N)=O)c1ccccc1 (centres undefined)	-2	-6	16482*	-3	-4
CCCc1cc(=O)[nH]c(SCC(=O)c2cc(C)n(CCOC)c2C)n1	0	-2	6678	-2	3
CC(C)CNS(=O)(=O)c1ccc(S(=O)(=O)N2CCCN(Cc3ccccc3)C2)cc1	-5	-3	21949*	0	-6
CC(=O)Nc1ccccc1C(=O)OCC(=O)c1ccc2ccccc2c1	1	4	9706	4	-1
COc1ccc2c(C)cc(SC3CCOC3=O)nc2c1 (centres undefined)	-2	3	2298	-3	-16
CN1CCC(C2(O)c3ccccc3CCc3ccccc32)CC1	1	7	9830	-2	19
